Source: PubChem BioAssay
MCF10A rereplic: inducers of DNA re-replication in MCF 10A breast cells; MCF 10A DNA re-replication, Hoechst nuclear intensity, 48 h; Potency, µM (top dose mostly 46.1 µM), inactives show at the top dose activity, positive = re-replication, most hits filed as activators; 350,000 compounds, 2.9% hits; AID 624296; note: potency is the fitted concentration of half-maximal effect; % of control where 0% means no effect; nearly all actives have a fitted effect of over 50% in size
BCR signal inh: blocks chronic active B-cell receptor signaling; ABC-DLBCL IkBa-CBG/CBR reporter, luminescence ratio, 4 h; Potency, µM (highest dose often 46.1 µM), for inactives: at the highest dose activity change, negative = inhibition, hits mostly inhibitors; 340,000 compounds, 0.05% hits; AID 493014; active = well fitted inhibition curve with a large enough effect in the signal ratio, with a control signal flat, not every such curve was filed as active; inconclusive = small, poorly fitted or top-dose-only effect, or effect the other way, or a change in a side signal; the % refers to the signal ratio;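 note: potency is the fitted concentration of half-maximal effect; plate controls were basal doxycycline-induced cells for no effect and cells given 10 µM MG132 for full effect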
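TMD8 ABC-DLBCL cells carrying doxycycline-inducible green luciferase fused to IkappaBalpha plus unfused red luciferase were exposed to compounds (up to 46 uM) for 4 hrs at 37C. Activity came from the overlap-corrected green/red luminescence ratio.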
TDP1 cell noCPT: qHTS for Inhibitors of human tyrosyl-DNA phosphodiesterase 1 (TDP1): qHTS in cells in absence of CPT. DT40 Tdp1-/- hTDP1 cells, no CPT, ATP luminescence, 48 h. Potency, µM (series often up to 46.2 µM), for inactives: at the highest dose activity change, negative = growth inhibition, hits mostly inhibitors. 420,000 compounds, 15% hits. AID 686978, 2013; note: potency is the fitted concentration of half-maximal effect; % is set by controls: 0 for no effect and ±100 for the full control effect; nearly all actives have a fitted effect of over 55% in size
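Readout: luminescence from CellTiter-Glo after 30 min in the dark at RT. Cells: DT40 Tdp1-/- with stable hTDP1, 400/well. Exposure: compounds alone, ≥48 hr, 37 °C.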
IL1B secr inh: inflammasome signaling inhibition, IL-1 beta readout; activity change, % at 57.5 µM; THP-1 LPS/ATP IL-1B secretion, AlphaLISA, 16 h; hits give low values; 360,000 compounds, 4.7% hits; in the data active = activity change below about -50%; inconclusive = mostly about -30% to -49%; note: % is set by controls: 0 for no effect and ±100 for the full control effect
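Secreted IL-1B measured by AlphaLISA bead assay after 16 h compound exposure of THP-1 cells; compounds (final up to 57.5 uM) added 1 h before LPS (250 ng/mL) and ATP (1.25 mM) stimulation; lower signal means less secretion.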
SW480 rerep: induces DNA re-replication in SW480 colon adenocarcinoma cells; SW480 DNA re-replication, Hoechst DNA content imaging, 48 h; Potency, µM (doses to about 46.1 µM), for inactives: at the top dose re-replication activation, hits mostly activators; 340,000 compounds, 1.8% hits; AID 624297; note: potency is the fitted concentration of half-maximal effect; % of control where 0% means no effect; nearly all actives have a fitted effect of over 55% in size
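Image-based read-out: total Hoechst fluorescence of nuclei (405 nm excitation, 500-530 nm emission), with hits raising the fraction of high-intensity nuclei. SW480 colon cells incubated 48 hr with compounds at 37 C.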
DT40 TDP1 CPT: growth inhibition of DT40 Tdp1-/-;hTDP1 cells with camptothecin (screen for TDP1 inhibitors) | chicken DT40 Tdp1-/-;hTDP1 cells + 20 nM CPT, ATP luminescence, 48 h | 420,000 compounds, 12% hits | Potency, µM (series often up to 46.2 µM), for the others: top-dose activity change, negative = growth inhibition, actives largely listed as inhibitors; note: potency is the fitted concentration of half-maximal effect; % is set by controls: 0 for no effect and ±100 for the full control effect; nearly all actives have a fitted effect of over 55% in size
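Chicken DT40 Tdp1-/- cells complemented with human TDP1, 400 cells/well, exposed to compounds plus 20 nM camptothecin for at least 48 h at 37 C; viability read as ATP content by CellTiter-Glo luminescence.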
An asterisk follows results filed as active; ! = not active in a repeat; [ ] = another dose, or the depositor's remark. Compounds with a hit are over-represented: about 19% of the library has one in this group of screens. Unless noted, calls come from the whole dose curve; as a rule, active = well fitted curve in the direction sought with a large enough effect; inconclusive = small, poorly fitted or top-dose-only effect, or another doubt; inactive = no such curve, though single readings can be large; an effect the other way counts as inactive or inconclusive.

Results for Cc1cc(C(=O)N2CCC2(C)C(=O)O)nn1C(C)(C)C (configuration not stated) ?
TDP1 cell noCPT: -1%; IL1B secr inh: 4; DT40 TDP1 CPT: -1%

Results for N/C(Cc1ccc(Cl)cc1)=N\OC(=O)c1cccc2ccccc12 ?
MCF10A rereplic: 3%; BCR signal inh: inconclusive; TDP1 cell noCPT: 29µM*; IL1B secr inh: inconclusive; SW480 rerep: inconclusive; DT40 TDP1 CPT: inconclusive

How did C=C1NN(Cc2ccccc2)C(=O)N1c1ccc(OC)cc1 do in these assays?
TDP1 cell noCPT: -17%; DT40 TDP1 CPT: 8%

How did CC(C)OC(=O)c1ccc(NC(=O)c2ccco2)cc1 do in these assays?
MCF10A rereplic: 30%; BCR signal inh: inconclusive; TDP1 cell noCPT: 23µM*; IL1B secr inh: inconclusive; SW480 rerep: 3%; DT40 TDP1 CPT: 18µM*

Results for COc1ccc2nc(/N=C/c3c(C)[nH]n(-c4ccc(C)cc4)c3=O)sc2c1 ?
MCF10A rereplic: 7%; BCR signal inh: -2%; TDP1 cell noCPT: inconclusive; IL1B secr inh: 16; SW480 rerep: 1%; DT40 TDP1 CPT: 13µM*

Results for COc1ccc(CN(C(=O)c2nsc(Cl)c2Cl)C(C(=O)NC2CCCCC2)c2ccc(OC)cc2)cc1 (configuration not stated) ?
MCF10A rereplic: 2%; BCR signal inh: inconclusive; TDP1 cell noCPT: 23µM*; IL1B secr inh: -21; SW480 rerep: 2%; DT40 TDP1 CPT: 5.8µM*

How did CCc1ccc(N(CC(=O)NC(C)C)C(=O)CCC(=O)Nc2nccs2)cc1 do in these assays?
MCF10A rereplic: -18%; BCR signal inh: 2%; TDP1 cell noCPT: -8%; IL1B secr inh: inconclusive; SW480 rerep: -13%; DT40 TDP1 CPT: -3%

How did O=C(Nc1ccccc1[N+](=O)[O-])C1(c2ccccc2)CCOCC1 do in these assays?
MCF10A rereplic: inconclusive; BCR signal inh: -12%; TDP1 cell noCPT: 16µM*; IL1B secr inh: 7; SW480 rerep: 0%; DT40 TDP1 CPT: inconclusive

Results for COC(=O)c1cc2oc3ccccc3c2n1Cc1c(F)cccc1Cl ?
TDP1 cell noCPT: -1%; DT40 TDP1 CPT: -8%

How did COc1ccc(C(=O)NCc2ccc(C)cc2)cc1S(=O)(=O)N1CCOCC1 do in these assays?
TDP1 cell noCPT: 0%; IL1B secr inh: -21; DT40 TDP1 CPT: -11%

How did CCCCN1CCC(CCC(=O)c2cc(Cl)c(N)cc2OC)CC1 do in these assays?
TDP1 cell noCPT: 27µM*!; DT40 TDP1 CPT: inconclusive

How did COc1ccc(O)c(/C=N/NC(=O)c2c(C)nnn2-c2nonc2N)c1 do in these assays?
MCF10A rereplic: 1%; BCR signal inh: 4%; TDP1 cell noCPT: 8.2µM*; IL1B secr inh: 38; SW480 rerep: 7.3µM*; DT40 TDP1 CPT: 18µM*

How did CCCS(=O)(=O)c1c(S(=O)(=O)CCC)c2cc(-c3ccncc3)ccn2c1C(=O)OC do in these assays?
MCF10A rereplic: 23µM*; BCR signal inh: inconclusive; TDP1 cell noCPT: inconclusive; IL1B secr inh: -69*; SW480 rerep: 18µM*; DT40 TDP1 CPT: inconclusive

How did COc1ccc(NC(=O)C2(C)CCN2Cc2ccc(OC(F)(F)F)cc2)cc1OC (configuration not stated) do in these assays?
TDP1 cell noCPT: inconclusive; IL1B secr inh: -3; DT40 TDP1 CPT: 23µM*

What do the screens show for `CCOc1ccccc1NC(=O)N1CCN(S(=O)(=O)c2ccc3c(ccn3C)c2)CC1`?
TDP1 cell noCPT: -27%; DT40 TDP1 CPT: -16%
